Measurements from PubChem BioAssay AID1159580 (chemical genetic matrix, 2015).
Values joined by “and” are separate entries in the source; they are usually repeats but may differ in a detail not shown here. Equal values may be shown once. The campaign covered roughly 5,500 compounds. About 2,000 (36%) were called active. Roughly 18% stayed inconclusive and do not appear here. Cut-off read from the data, not from the text of the source: active = normalized growth mostly below about 0.91 (no sharp cut-off); inconclusive = no clear call, values can overlap the other calls; inactive = mostly above about 0.92. Some of the results follow.

Test: chemical genetic growth profiling, strain panel (AID 1159580);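 note: tested at 20 µM; growth read once vehicle control cultures reached saturation at 30 °C; 1 = growth at the plate median or of vehicle wells; lower values mean less growth of the strain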
Conditions: S. cerevisiae deletion strains, growth OD
[1] = locus YGR229C, strain SMI1, hits give low values
[2] = locus YMR307W, strain GAS1, hits give low values
[3] = locus YPL055C, strain LGE1, hits give low values

Measured: normalized growth

Cn1cc[nH]c1=S
inactive: locus YAL021C, strain ccr4, hits give low values 0.981 | locus YAL026C, strain drs2, hits give low values 0.99 | locus YAL030W, strain snc1, hits give low values 0.99 | locus YBL061C, strain skt5, hits give low values 0.99 | locus YBR009C, strain hhf1, hits give low values 1.03 | locus YBR021W, strain FUR4, hits give low values 0.991 | locus YBR023C, strain chs3, hits give low values 0.98 | locus YBR171W, strain sec66, hits give low values 0.99 | locus YBR229C, strain ROT2, hits give low values 1.01 | locus YBR231C, strain swc5, hits give low values 1 | locus YBR279W, strain paf1, hits give low values 0.974 | locus YCL011C, strain gbp2, hits give low values 0.967 | locus YCL016C, strain dcc1, hits give low values 0.963 | locus YCL029C, strain bik1, hits give low values 0.976 | locus YCL069W, strain vba3, hits give low values 0.999 | locus YCR088W, strain abp1, hits give low values 0.991 | locus YDL005C, strain med2, hits give low values 0.963 | locus YDL035C, strain GPR1, hits give low values 1.01 | locus YDL040C, strain nat1, hits give low values 0.989 | locus YDL074C, strain BRE1, hits give low values 1.02 | locus YDL101C, strain DUN1, hits give low values 0.996 | locus YDL185W, strain tfp1, hits give low values 0.935 | locus YDL192W, strain arf1, hits give low values 0.971 | locus YDR001C, strain nth1, hits give low values 0.989 | locus YDR069C, strain doa4, hits give low values 1.01 | locus YDR101C, strain arx1, hits give low values 1.02 | locus YDR137W, strain rgp1, hits give low values 0.985 | locus YDR159W, strain sac3, hits give low values 0.974 | locus YDR162C, strain NBP2, hits give low values 1.01 | locus YDR195W, strain ref2 0.99 | locus YDR297W, strain sur2, hits give low values 1.01 | locus YDR318W, strain mcm21, hits give low values 0.968 | locus YDR334W, strain swr1, hits give low values 0.973 | locus YDR335W, strain msn5, hits give low values 1 | locus YDR388W, hits give low values 0.991 | locus YDR392W, strain spt3, hits give low values 0.887 | locus YDR502C, strain sam2, hits give low values 0.993 | locus YEL003W, strain gim4, hits give low values 1 | locus YEL037C, strain rad23, hits give low values 0.98 | locus YEL061C, strain CIN8 (second series), hits give low values 0.984 | locus YEL061C, strain CIN8, hits give low values 0.985 | locus YER015W, strain faa2, hits give low values 0.993 | locus YER016W, strain bim1, hits give low values 0.978 | locus YER110C, hits give low values 0.967 | locus YER111C, strain swi4, hits give low values 0.967 | locus YER155C, strain BEM2 (second series), hits give low values 0.976 | locus YER155C, strain BEM2, hits give low values 1 | locus YER167W, strain BCK2, hits give low values 1 | locus YFR010W, strain ubp6, hits give low values 1.01 | locus YGL078C, strain dbp3, hits give low values 0.956 | locus YGL086W, strain mad1, hits give low values 1.01 | locus YGL167C, strain pmr1, hits give low values 0.992 | locus YGL173C, strain kem1, hits give low values 0.987 | locus YGL227W, strain vid30, hits give low values 1.01 | locus YGL240W, strain doc1, hits give low values 0.981 | locus YGL248W, strain PDE1, hits give low values 1 | locus YGL253W, strain hxk2, hits give low values 0.97 | locus YGR078C, strain PAC10, hits give low values 1 | locus YGR135W, strain pre9, hits give low values 0.938 | [1] 1.01 | locus YGR252W, strain gcn5, hits give low values 0.958 | locus YHR013C, strain ard1, hits give low values 0.949 | locus YHR027C, strain rpn1, hits give low values 1 | locus YHR030C, strain SLT2, hits give low values 0.997 and 1.04 | locus YHR079C, strain IRE1 (second series), hits give low values 0.971 | locus YHR079C, strain IRE1, hits give low values 1.04 | locus YHR094C, strain hxt1, hits give low values 0.992 | locus YHR129C, strain ARP1, hits give low values 1.01 | locus YHR142W, strain chs7, hits give low values 0.981 | locus YHR200W, strain rpn10, hits give low values 0.971 | locus YIL066C, strain RNR3, hits give low values 1.01 | locus YIL073C, strain SPO22, hits give low values 0.929 | locus YIL125W, strain kgd1, hits give low values 0.986 | locus YIR030C, strain dcg1, hits give low values 0.964 | locus YJL092W, strain hpr5, hits give low values 1 | locus YJL095W, strain BCK1 (second series), hits give low values 0.988 | locus YJL095W, strain BCK1, hits give low values 0.991 and 1.03 | locus YJL115W, strain asf1, hits give low values 0.988 | locus YJL129C, strain trk1, hits give low values 0.963 | locus YJL134W, strain LCB3, hits give low values 0.999 | locus YJL154C, strain vps35, hits give low values 0.984 | locus YJL164C, strain tpk1, hits give low values 1.02 | locus YJL166W, strain qcr8, hits give low values 1.03 | locus YJL168C, strain set2, hits give low values 0.984 | locus YJL187C, strain SWE1 (second series), hits give low values 1 | locus YJR043C, strain POL32, hits give low values 1.02 | locus YJR066W, strain TOR1, hits give low values 0.991 | locus YJR075W, strain HOC1, hits give low values 0.997 | locus YKL009W, strain mrt4, hits give low values 0.966 | locus YKL068W, hits give low values 0.987 | locus YKL085W, strain MDH1 (second series), hits give low values 0.967 | locus YKL085W, strain MDH1, hits give low values 0.967 | locus YKL160W, strain elf1, hits give low values 0.952 | locus YKL190W, strain CNB1, hits give low values 0.985 | locus YKR001C, strain vps1, hits give low values 0.996 | locus YKR026C, strain gcn3, hits give low values 0.985 | locus YKR091W, strain srl3, hits give low values 0.983 | locus YLL001W, strain dnm1, hits give low values 1 | locus YLL026W, hits give low values 1 | locus YLL041C, strain sdh2, hits give low values 1.01 | locus YLR027C, strain aat2, hits give low values 0.991 | locus YLR039C, strain RIC1, hits give low values 0.879 | locus YLR058C, strain SHM2, hits give low values 1 | locus YLR102C, strain apc9, hits give low values 0.972 | locus YLR113W, strain HOG1, hits give low values 1.03 | locus YLR221C, strain rsa3, hits give low values 1.04 | locus YLR258W, strain gsy2, hits give low values 0.979 | locus YLR262C, strain YPT6 (second series), hits give low values 1.06 | locus YLR262C, strain YPT6, hits give low values 0.995 | locus YLR268W, strain sec22, hits give low values 0.981 | locus YLR320W, strain mms22, hits give low values 0.999 | locus YLR330W, strain CHS5, hits give low values 0.995 | locus YLR342W, strain FKS1 (second series), hits give low values 1.01 | locus YLR342W, strain FKS1, hits give low values 0.97 | locus YLR357W, strain rsc2, hits give low values 0.98 | locus YLR370C, strain arc18, hits give low values 0.978 | locus YLR371W, strain rom2, hits give low values 0.983 | locus YLR384C, strain iki3, hits give low values 0.997 | locus YLR418C, strain cdc73, hits give low values 0.965 | locus YML016C, strain PPZ1, hits give low values 1.01 | locus YML032C, strain rad52, hits give low values 0.994 | locus YML120C, strain ndi1, hits give low values 1.01 | locus YML124C, strain tub3, hits give low values 0.977 | locus YMR058W, strain fet3, hits give low values 0.995 | locus YMR078C, strain ctf18, hits give low values 0.96 | locus YMR125W, strain sto1, hits give low values 0.973 | locus YMR129W, hits give low values 1 | locus YMR205C, strain PFK2, hits give low values 0.984 | locus YMR223W, strain ubp8, hits give low values 0.952 | locus YMR231W, strain pep5, hits give low values 0.981 | [2] 1.05 | locus YNL067W, strain RPL9B, hits give low values 0.997 | locus YNL071W, strain lat1, hits give low values 0.989 | locus YNL153C, strain GIM3, hits give low values 1.01 | locus YNL183C, strain NPR1, hits give low values 0.993 | locus YNL209W, strain ssb2, hits give low values 0.979 | locus YNL233W, strain BNI4, hits give low values 1 | locus YNL248C, strain rpa49, hits give low values 0.965 | locus YNL250W, strain rad50, hits give low values 0.964 | locus YNL271C, strain bni1, hits give low values 0.97 | locus YNL298W, strain CLA4, hits give low values 0.946 | locus YNL307C, strain MCK1, hits give low values 0.982 | locus YNL322C, strain KRE1 (second series), hits give low values 0.966 | locus YNR049C, strain mso1, hits give low values 0.998 | locus YNR052C, strain pop2, hits give low values 0.962 | locus YOL006C, strain TOP1, hits give low values 0.987 | locus YOL012C, strain htz1 0.891 | locus YOL147C, strain pex11, hits give low values 0.973 | locus YOR001W, strain rrp6, hits give low values 1.03 | locus YOR061W, strain CKA2, hits give low values 1 | locus YOR069W, strain VPS5, hits give low values 1.01 | locus YOR070C, strain gyp1, hits give low values 0.994 | locus YOR080W, strain dia2, hits give low values 1 | locus YOR083W, strain WHI5, hits give low values 0.922 | locus YOR106W, strain vam3, hits give low values 0.977 | locus YOR136W, strain idh2, hits give low values 0.987 | locus YOR144C, strain elg1, hits give low values 0.986 | locus YOR184W, strain ser1, hits give low values 0.974 | locus YOR231W, strain MKK1, hits give low values 1.04 | locus YOR265W, strain rbl2, hits give low values 0.997 | locus YOR270C, strain vph1, hits give low values 1.07 | locus YOR290C, strain snf2, hits give low values 0.955 | locus YOR316C, strain cot1, hits give low values 0.974 | locus YPL051W, strain arl3, hits give low values 0.98 | [3] 0.999 | locus YPL078C, strain atp4, hits give low values 1 | locus YPL106C, strain sse1, hits give low values 0.965 | locus YPL240C, strain hsp82, hits give low values 1.02 | locus YPL241C, strain CIN2, hits give low values 1 | locus YPL256C, strain CLN2, hits give low values 1.06 | locus YPR119W, strain clb2, hits give low values 0.968 | locus YPR141C, strain kar3, hits give low values 0.977 | locus YPR163C, strain tif3, hits give low values 0.976 | locus YPR167C, strain met16, hits give low values 0.983 | strain wtn01, hits give low values 0.97

Oc1ccc(Cn2cc[nH]c2=S)cc1
inactive: locus YAL040C, strain CLN3, hits give low values 0.993 | locus YCL061C, strain MRC1 (second series), hits give low values 1.01 | locus YDR363W, strain ESC2, hits give low values 1 | locus YER002W, strain NOP16, hits give low values 1.03 | [1] 0.986 | [2] 1 | locus YNL175C, strain NOP13, hits give low values 1 | locus YNL224C, strain SQS1, hits give low values 0.999 | [3] 1.01
active: locus YNL197C, strain WHI3, hits give low values 0.477 | locus YOR083W, strain WHI5 (second series), hits give low values 0.681
